Shown are actives, neighbours in structure and some others; about 8.1% of the full set was active somewhere.
VP16 counter: inhibits Gal4-VP16 luciferase reporter, ROR gamma counter-screen; Potency, µM (top dose mostly 53.6 µM), for the others: at the top dose activity, negative = inhibition, usual class: inhibitors; Drosophila S2 Gal4-VP16 UAS-luciferase, luminescence, 20 h; actives 3.5% (n = 310,000); AID 2546;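 also: Gal4-VP16 expression switched on by copper sulfate through the metallothionein promoter; % is scaled to controls: 0 for no effect and ±100 for the full control effect; nearly all actives have a fitted effect of over 50% in size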
Epigenetic reg: regulators of epigenetic silencing causing reporter derepression in mouse cells; murine LDR cells, GFP reporter derepression, 30 h; Potency, µM (series often up to 53.9 µM), for the others: at the highest dose GFP activation, actives largely listed as activators; actives 0.2% (n = 280,000); AID 1865; also: % of control where 0% means no effect; nearly all actives have a fitted effect of over 60% in size
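In this reporter-derepression format, murine cells bearing a silenced integrated CMV-GFP locus incubate with test compound (30 h, 37 C), then are washed and imaged; fluorescent objects of 20–120 um count as induced cells.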
RORg inh: blocks mouse ROR gamma transcriptional activity; Potency, µM (top dose mostly 53.6 µM), for the others: at the highest dose activity change, negative = inhibition, hits mostly inhibitors; P51450; Drosophila S2 Gal4-RORgamma UAS-luciferase reporter, 20 h; AID 2551; actives 5.4% (n = 310,000); also: % is scaled to controls: 0 for no effect and ±100 for the full control effect; nearly all actives have a fitted effect of over 60% in size
Target sequence (P51450 whole entry, looked up, the tested form may be a part): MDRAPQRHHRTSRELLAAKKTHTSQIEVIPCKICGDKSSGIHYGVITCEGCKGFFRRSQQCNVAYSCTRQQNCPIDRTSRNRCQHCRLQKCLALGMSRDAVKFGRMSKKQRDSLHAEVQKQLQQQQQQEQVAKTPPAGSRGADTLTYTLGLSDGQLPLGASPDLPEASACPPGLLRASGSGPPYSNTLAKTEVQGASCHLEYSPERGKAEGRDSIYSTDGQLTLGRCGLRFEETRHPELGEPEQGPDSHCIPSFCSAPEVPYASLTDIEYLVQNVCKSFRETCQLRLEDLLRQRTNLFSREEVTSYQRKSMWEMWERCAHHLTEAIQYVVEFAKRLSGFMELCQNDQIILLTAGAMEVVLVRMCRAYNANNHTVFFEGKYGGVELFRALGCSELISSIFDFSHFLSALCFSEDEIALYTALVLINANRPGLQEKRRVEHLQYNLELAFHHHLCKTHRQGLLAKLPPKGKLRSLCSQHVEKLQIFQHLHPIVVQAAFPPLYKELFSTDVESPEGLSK
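Stable Schneider cell line, Gal4 DNA-binding domain fused to ROR gamma, UAS-luciferase. Cmpd 1 hr RT → CuSO4 700 uM final → 20 hr RT → luciferase reagent 10 min → luminescence.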
PINK1 modulator: PINK1 expression modulation | PINK1 immunofluorescence, high-content cytometry, 24 h | actives 0.2% (n = 410,000) | Potency, µM (top dose mostly 76.6 µM), without a hit: at the top dose activation (PINK1 increase), usual class: activators | AID 624263; active = well fitted activation curve with a large enough effect; inconclusive = small, poorly fitted or top-dose-only effect; cell line not stated here; also: % of control where 0% means no effect; nearly all actives have a fitted effect of over 65% in size
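Cells are seeded, rested 12 hours, then given compound at five concentrations or DMSO for 24 hours. After fixation, blocking and antibody staining, PINK1 amount and mitochondrial localization are scored; CCCP serves as control.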
Sfp inh: blocks B. subtilis Sfp PPTase activity | Q9F4F7 | Biochemical Sfp PPTase activity, qHTS | Potency, µM, for inactives: largest response in the series, negative = inhibition, actives largely listed as inhibitors | actives 3.5% (n = 310,000) | AID 1490;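 also: the enzyme is Sfp with the accession as filed and its product quenches rhodamine fluorescence; 0% = enzyme reaction without inhibitor and -100% = no enzyme wells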
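Step 1, compound plus 15 nM Sfp-PPTase, 15 min, room temperature. Step 2, add rhodamine-CoA (5 uM) and BHQ-2-YbbR (12.5 uM). Step 3, read 525/598 nm fluorescence at 0 and 30 min.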
ClpP mod: qHTS Assay for Activators of ClpP; ATP-dependent Clp protease proteolytic subunit (Bacillus subtilis (strain 168)), P80244; purified B. subtilis ClpP, FRET peptide cleavage, 20 min; Potency, µM (titrated, usually from 57.5 µM), inactives show at the highest dose activity change, negative = active; actives 1.9% (n = 340,000); AID 651965, 2013; active = well fitted falling curve with a large enough effect; inconclusive = small, poorly fitted or top-dose-only effect; inactive = no such curve, though single readings can be large or run the other way; also: the source files actives as falling curves though it sought activators and does not explain the sign; nearly all actives have a fitted effect of over 65% in size
Target sequence (P80244 whole entry, looked up): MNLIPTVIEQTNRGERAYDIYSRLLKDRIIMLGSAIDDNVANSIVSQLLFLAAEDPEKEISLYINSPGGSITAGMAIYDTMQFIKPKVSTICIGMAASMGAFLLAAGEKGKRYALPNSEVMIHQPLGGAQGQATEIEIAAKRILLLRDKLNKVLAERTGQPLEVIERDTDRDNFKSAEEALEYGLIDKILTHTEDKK
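Purified B. subtilis ClpP, 10 microg/mL final in Tris/HCl pH8 with KCl, BSA, glycerol and Tween-20, cleaved an Abz/nitrotyrosine-quenched decapeptide. Fluorescence (ex 320, em 430) was read at 0 and 20 min at room temperature. Delta was normalized to 5.8 microM ADEP and DMSO/no-enzyme controls.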
An asterisk follows results filed as active; [ ] = another dose, or the depositor's remark. Unless noted, calls follow the shape of the dose curve; as a rule, active = well fitted curve in the direction sought with a large enough effect; inconclusive = small, poorly fitted or top-dose-only effect, or another doubt; inactive = no such curve, though single readings can be large; an effect the other way counts as inactive or inconclusive. Potency is read from the fitted curve at half-maximal effect.

How did Cc1cccc(OCC(=O)Nc2cccc(C(=O)OCc3cc(=O)n4c(C)csc4n3)c2)c1 do in these assays?
Epigenetic reg: inconclusive; PINK1 modulator: 3%; ClpP mod: -2%

What do the screens show for `N[C@]1(C(=O)O)CCc2cc(P(=O)(O)O)ccc21`?
VP16 counter: -1%; Epigenetic reg: 5%; RORg inh: 21%; Sfp inh: -3%

Results for COc1ccc(Cl)cc1NC(=O)C(=O)NCc1ccc(Cl)cc1 ?
Epigenetic reg: -1%; PINK1 modulator: 6%; ClpP mod: 13%

Results for O=C(CC1C(=O)NCCN1C(=O)c1ccc(Cl)cc1)Nc1ccc(F)cc1 (stereo not drawn) ?
VP16 counter: 6%; RORg inh: -19%; PINK1 modulator: -2%; Sfp inh: 24%; ClpP mod: 32µM*

How did CNC(=S)NNC(=O)COc1ccccc1C do in these assays?
VP16 counter: 10µM*; Epigenetic reg: 0%; RORg inh: 7.1µM*; Sfp inh: -3%; ClpP mod: 0%

Results for CCC1CN(C(=O)Nc2ccc(C)c(F)c2)c2ccccc2S1 (stereo not drawn) ?
Epigenetic reg: 3%; PINK1 modulator: 1%; ClpP mod: -2%

Results for CCOC(=O)CC(=O)CSc1nc2nc(C)cc(C)n2n1 ?
VP16 counter: -4%; Epigenetic reg: 0%; RORg inh: 1%; Sfp inh: 56µM*; ClpP mod: -2%

How did COC(=O)CNC(c1ccccc1)c1cc(Br)ccc1NC(=O)c1ccccc1 (stereo not drawn) do in these assays?
Epigenetic reg: -1%; PINK1 modulator: 1%; ClpP mod: inconclusive

What do the screens show for `CS(=O)(=O)c1cccc(-c2nnc(NC(=O)c3ccc(S(=O)(=O)N4CCCC4)cc3)o2)c1`?
PINK1 modulator: 1%; ClpP mod: 1%

What do the screens show for `CCC(C)(C)c1ccc(OCCCC[n+]2cccc(C)c2C)c(C(C)(C)CC)c1`?
VP16 counter: 11µM*; Epigenetic reg: 1%; RORg inh: inconclusive; PINK1 modulator: -2%; Sfp inh: 45µM*; ClpP mod: 1%

How did CCCc1cc(C(=O)N/N=C/c2ccc(C)o2)c2ccccc2n1 do in these assays?
VP16 counter: 0%; Epigenetic reg: 1%; RORg inh: 10µM*; PINK1 modulator: 2%; Sfp inh: -20%; ClpP mod: 1%

How did COc1ccccc1CNC(=O)Cn1cc2c(n1)-c1c(oc(C(=O)N3CCOCC3)c1C)CC2 do in these assays?
Epigenetic reg: 9%; PINK1 modulator: 2%; ClpP mod: -6%

What do the screens show for `Cn1cc(-c2cc3n(n2)CCC(=O)N3CCCC(=O)Nc2ccccc2Cl)c2ccccc21`?
Epigenetic reg: 3%; PINK1 modulator: 4%; ClpP mod: -4%

What do the screens show for `COc1cc(C2Nc3ccccc3C(=O)N2Cc2ccco2)ccc1O` (stereo not drawn)?
PINK1 modulator: 1%; ClpP mod: 4%

What do the screens show for `CCCCOc1ccc(/C=N/NC(=S)Nc2cccc(C)c2C)cc1`?
VP16 counter: 3.2µM*; Epigenetic reg: -2%; RORg inh: 1.8µM*; PINK1 modulator: 24%[38.3 µM]; Sfp inh: 4%; ClpP mod: -2%

Results for CCCN1C(=O)/C(=C/c2ccc(N3CCCC3)c(C)c2)NC1=S ?
VP16 counter: -3%; Epigenetic reg: 1µM*; RORg inh: 24%; PINK1 modulator: 10%; Sfp inh: 1%; ClpP mod: 1%

Results for CC(C)CN1C(=O)c2ccc(C(=O)Nc3nccs3)cc2C1=O ?
VP16 counter: inconclusive; Epigenetic reg: 1%; RORg inh: 8.9µM*; PINK1 modulator: -2%; Sfp inh: 5%; ClpP mod: -4%

How did Cc1nc2ccccn2c1C(=O)/C=C/c1ccc(F)cc1 do in these assays?
VP16 counter: inconclusive; Epigenetic reg: 1%; RORg inh: 8.9µM*; PINK1 modulator: -2%; Sfp inh: -9%; ClpP mod: -2%

How did CCOC(=O)c1nc(C)sc1-c1ccnn1S(=O)(=O)c1ccccc1C(F)(F)F do in these assays?
VP16 counter: 0%; Epigenetic reg: -3%; RORg inh: 25%; PINK1 modulator: 3%; Sfp inh: 50µM*

How did Cn1cccc1/C=N/NC(=O)c1cc(-c2cccs2)nc2ccccc12 do in these assays?
VP16 counter: inconclusive; Epigenetic reg: -4%; RORg inh: 7.1µM*; PINK1 modulator: 15%; Sfp inh: inconclusive; ClpP mod: -3%

Results for CN(C(=S)NC(=O)C1(C)CC1(Cl)Cl)c1ccccc1 (stereo not drawn) ?
VP16 counter: inconclusive; Epigenetic reg: -1%; RORg inh: inconclusive; PINK1 modulator: 1%; Sfp inh: -9%; ClpP mod: -2%

Results for NS(=O)(=O)c1ccc(NC(=S)NCc2ccco2)cc1 ?
VP16 counter: -2%; Epigenetic reg: -3%; RORg inh: 8%; PINK1 modulator: 0%; Sfp inh: 20µM*

What do the screens show for `COc1ccccc1N1C(=O)CSC1=NC(=O)c1ccccc1`?
VP16 counter: -20%; Epigenetic reg: 1%; RORg inh: -2%; PINK1 modulator: 1%; Sfp inh: -13%; ClpP mod: -1%

How did C=C1CCN(C(CC(C)C)C(=O)O)S(=O)(=O)c2ccccc21 (stereo not drawn) do in these assays?
VP16 counter: 23%; RORg inh: 11%; Sfp inh: 14%

What do the screens show for `N#Cc1cccc(NC(=O)N2CC[C@@]3(CCCNC3)C2)c1`?
VP16 counter: 4%; RORg inh: -12%; PINK1 modulator: 0%; Sfp inh: 79µM*

How did CCn1nc(C)cc1C(=O)N1CCC2(CC1)c1ccccc1[C@@H](NC(=O)c1cccnc1)[C@@H]2O do in these assays?
PINK1 modulator: 1%

How did CN(C)c1cc(F)c(C=O)cc1F do in these assays?
PINK1 modulator: 1%; ClpP mod: 1%

How did CC(C)OC(=O)CNc1n[nH]c(=S)[nH]c1=O do in these assays?
VP16 counter: -11%; Epigenetic reg: 0%; RORg inh: 7%; PINK1 modulator: 0%; Sfp inh: 45µM*

How did S=C(NCc1ccccc1Cl)Nc1ccccc1Cl do in these assays?
VP16 counter: 2.8µM*; Epigenetic reg: 1%; RORg inh: 0.56µM*; PINK1 modulator: 1%; Sfp inh: 19%; ClpP mod: -1%
